Most compounds without a hit are left out; they make up all but 2.6% or so of the library.
TCR act: activators of T cell receptors | primary human leukocytes, anti-CD3, IL-2 HTRF, 48 h | Potency, µM (titrated, usually from 9.22 µM), for the others: at the top dose activation of IL-2 secretion, hits mostly activators | 330,000 tested, under 10 active | AID 504894; also: % of control where 0% means no effect
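Compounds are tested in HTS on primary human leukocytes co-incubated with a-CD3 beads for 48 hr. IL-2 output is measured by time-resolved FRET.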
CCT modulator: changes cytosolic chaperonin activity; 360,000 compounds, 0.3% hits; purified chaperonin ATPase assay, HTRF ADP detection, 30 min; activity change, % (no concentration beside the values), hits read low; in the data active = activity change below about -30%; also: % is scaled to controls: 0 for no effect and ±100 for the full control effect
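TRiC at 40 or 20 nM final (batch-dependent) in 30 mM Tris pH 7.4, 100 mM KCl, 5 mM MgCl2, 1 mM DTT, with compound at single 76 uM and 10 uM ATP, 30 min at 37 deg C. ADP detected by HTRF Transcreener, 665/615 ratio.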
Nrf2 block: blocks Nrf2 signaling | 360,000 compounds, 2.1% hits | A549 ARE-Fluc reporter, luciferase luminescence, 18-24 h | Potency, µM (doses to about 46 µM), without a hit: top-dose activity change, negative = inhibition, most hits filed as inhibitors; also: potency is read from the fitted curve at half-maximal effect; % is scaled to controls: 0 for no effect and ±100 for the full control effect; nearly all actives have a fitted effect of over 60% in size
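A549 ARE_Fluc cells (5000/well, 5% FBS OPTI-MEM) pre-incubated 2 h, then treated with compounds 18-24 h at 37C/5% CO2 in concentration-response. CellTiter-Fluor viability read first; BugLite luciferase luminescence after 15 min at room temperature gives Nrf2 activity.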
A549 tox: kills or reduces viability of A549 cells in Nrf2 counter-screen; A549 ARE-Fluc cells, CellTiter-Fluor viability, 18-24 h; Potency, µM (series often up to 46 µM), inactives show top-dose activity change, negative = cytotoxicity, most hits filed as inhibitors; 390,000 compounds, 0.16% hits; also: potency is read from the fitted curve at half-maximal effect; % is scaled to controls: 0 for no effect and ±100 for the full control effect
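A549 ARE-Fluc cells in 5% FBS OPTI-MEM, 5000 cells/well, rested 2 h then exposed to compounds in concentration-response for 18-24 h at 37 °C. Viability by CellTiter-Fluor fluorescence (Ex 405/Em 525) after 30 min; luciferase luminescence (BugLite, 15 min, RT) read afterwards.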
Nrf2 ARE act: activates Nrf2 signaling | AREc32 ARE-luciferase reporter (MCF7-derived line), luminescence, 24 h | Potency, µM (series often up to 46.1 µM), inactives show at the highest dose activation, hits mostly activators | 410,000 compounds, 0.31% hits; also: potency is read from the fitted curve at half-maximal effect; % of control where 0% means no effect; nearly all actives have a fitted effect of over 65% in size
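Steps: seed AREc32_Fluc cells (1000/well, 5% FBS OPTI-MEM); incubate overnight at 37 deg C; add 23 nL compound; incubate 24 hr; add Steady-Glo; hold 30 min RT; read luminescence.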
AT treatment: potential ataxia-telangiectasia treatment; 320,000 compounds, 0.19% hits; Potency, µM (doses to about 57.5 µM), inactives show at the highest dose activation, hits mostly activators; F2112 A-T fibroblasts, KAP-1 phosphorylation AlphaLISA; neocarzinostatin DNA damage 30 min before lysis; also: potency is read from the fitted curve at half-maximal effect; % of control where 0% means no effect; nearly all actives have a fitted effect of over 45% in size
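ATM-like activity read as KAP-1 phosphorylation via AlphaLISA donor/acceptor antibody pairs after lysis and 6 hr at 25C. Cells were ATM-null patient fibroblasts (F2112, hTERT), dosed 60 min, then exposed to the DSB inducer NCS for 30 min.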
An asterisk follows results filed as active; [ ] = remark or other dose. Unless noted, calls follow the shape of the dose curve; as a rule, active = well fitted curve in the direction sought with a large enough effect; inconclusive = small, poorly fitted or top-dose-only effect, or another doubt; inactive = no such curve, though single readings can be large; an effect the other way counts as inactive or inconclusive.

Results for CC1CCN(C(=O)c2ccc(Br)c(S(=O)(=O)N3CCOCC3)c2)CC1 ?
TCR act: -4%; CCT modulator: -3; Nrf2 block: 1%; A549 tox: -2%; Nrf2 ARE act: 0%; AT treatment: -1%

Results for Cc1c(C(=O)N2CCCCCC2)c(S(=O)(=O)NCc2ccccc2)c(C)n1C ?
Nrf2 block: 4%; A549 tox: -1%; Nrf2 ARE act: 0%

How did CCC(C)N(CC(=O)Nc1cccc(C)c1C)C(=O)CCl (stereo not given) do in these assays?
TCR act: -20%; CCT modulator: 3; Nrf2 block: inconclusive; A549 tox: 3%; Nrf2 ARE act: 7.9µM*; AT treatment: 32%

What do the screens show for `Cc1ccccc1CS(=O)(=O)c1snnc1C`?
TCR act: -1%; CCT modulator: -2; Nrf2 block: inconclusive; Nrf2 ARE act: 10%; AT treatment: 3%

What do the screens show for `N#CC(Sc1ccccn1)c1ccc(Cl)cc1` (stereo not given)?
TCR act: 4%; CCT modulator: 0; Nrf2 block: 13µM*; A549 tox: 0%; Nrf2 ARE act: 19%; AT treatment: 3%

How did CCN(CC)S(=O)(=O)c1cccc(NC(=O)C2CC(=O)N(c3ccc4c(c3)OCCO4)C2)c1 (stereo not given) do in these assays?
TCR act: -2%; CCT modulator: 0; Nrf2 block: 23µM*; A549 tox: -14%; Nrf2 ARE act: 0%; AT treatment: 2%

What do the screens show for `CC(=O)c1ccc(NC(=S)NC(=O)/C=C/c2ccc(F)cc2)cc1`?
TCR act: 5%; CCT modulator: -1; Nrf2 block: 8%; A549 tox: 1%; Nrf2 ARE act: 0%; AT treatment: 3.2µM*

What do the screens show for `COc1cccc(C(=O)Nc2ccncc2)c1OC`?
CCT modulator: 1; Nrf2 block: 23µM*; A549 tox: -4%; Nrf2 ARE act: 0%; AT treatment: 4%

What do the screens show for `COc1ccc(/C=C/c2noc(-c3ccccc3O)n2)cc1`?
TCR act: -9%[46.1 µM]; CCT modulator: 2; Nrf2 block: inconclusive; A549 tox: 7%; Nrf2 ARE act: 2%; AT treatment: 4%

Results for Cn1cnnc1SCC(=O)Nc1sc2c(c1C#N)CCCCC2 ?
TCR act: 4%[46.1 µM]; CCT modulator: -1; Nrf2 block: inconclusive; A549 tox: -9%[1.84 µM]; Nrf2 ARE act: 4%; AT treatment: 10%

What do the screens show for `CC12CCC(C3NC(=S)NN=C31)C2(C)C` (stereo not given)?
TCR act: 3%; CCT modulator: 0; Nrf2 block: 3%; A549 tox: -5%; Nrf2 ARE act: -1%

What do the screens show for `CCC1(CC)NC(=O)N(CC(=O)OCC(=O)NC(=O)c2ccccc2OC)C1=O`?
TCR act: 4%; CCT modulator: -5; Nrf2 block: 2%; A549 tox: -1%; Nrf2 ARE act: -1%; AT treatment: 0%

What do the screens show for `Cc1cccc(N(C(=O)c2snc(C(N)=O)c2N)C(C(=O)NCc2ccccc2)c2ccncc2)c1` (stereo not given)?
TCR act: 4%; CCT modulator: 1; Nrf2 block: 23µM*; A549 tox: -15%; Nrf2 ARE act: 0%; AT treatment: 0%

What do the screens show for `CCOc1cc(/C=C2/C(=O)ON=C2C)ccc1OCc1ccccc1`?
CCT modulator: -2; Nrf2 block: -7%; A549 tox: -4%; Nrf2 ARE act: 0%; AT treatment: -1%

Results for CCCC(C(=O)NC1CCCC1)N(Cc1ccccc1)C(=O)c1snc(C(N)=O)c1N (stereo not given) ?
TCR act: -2%; CCT modulator: -1; Nrf2 block: -19%; A549 tox: -5%; Nrf2 ARE act: 0%; AT treatment: -1%

What do the screens show for `CC1(O)CC(c2ccc(Cl)cc2)=NN1C(=O)c1ccc([N+](=O)[O-])cc1` (stereo not given)?
TCR act: 1%; CCT modulator: -3; Nrf2 block: 18µM*; A549 tox: inconclusive; Nrf2 ARE act: 7%; AT treatment: 1%

Results for COc1cccc(C(N)c2nc(-c3cc(F)cc(F)c3)cs2)c1 (stereo not given) ?
CCT modulator: -1; Nrf2 ARE act: 9%

Screening data as filed in PubChem.
